Rows were chosen to be rich in hits. Some 12% of all compounds tested hit in one or more screens of this group.
Sfp PPTase inh – inhibitors of Bacillus subtilis Sfp phosphopantetheinyl transferase | Biochemical Sfp PPTase activity, qHTS | Potency, µM, inactives show largest response in the series, negative = inhibition, hits mostly inhibitors | hit rate 3.5% among 310,000 | AID 1490;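 also: the enzyme is Sfp with the accession as filed and its product quenches rhodamine fluorescence; 0% = enzyme reaction without inhibitor and -100% = no enzyme wells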
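Buffer: 50 mM Hepes-Na pH 7.6, 10 mM MgCl2, 0.01% Nonidet P-40, 0.01% BSA. Enzyme 15 nM, pre-exposed to compound 15 min; substrates then added and fluorescence change tracked over 30 min.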
JMJD2A Tudor inh – inhibitors of human JMJD2A Tudor domain. O75164. AlphaScreen JMJD2A-Tudor / H3K4me3 peptide binding. Potency, µM (doses to about 114 µM), without a hit: at the top dose activity change, negative = inhibition, usual class: inhibitors. hit rate 4.4% among 390,000. AID 504339; also: % is scaled to controls: 0 for no effect and ±100 for the full control effect; nearly all actives have a fitted effect of over 50% in size
G9a inh – inhibitors of human histone lysine methyltransferase G9a; Q96KQ7; G9a H3K9 monomethylation, AlphaScreen, 2 h; Potency, µM (highest dose often 102 µM), without a hit: at the highest dose activity, negative = inhibition, usual class: inhibitors; hit rate 8.8% among 350,000; AID 504332; also: % is scaled to controls: 0 for no effect and ±100 for the full control effect; nearly all actives have a fitted effect of over 75% in size
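Enzyme 20 nM + cpd, 15 min RT; add b-H3K9 pep 500 nM / SAM 20 uM; 2 h RT; anti-H3K9me1 Ab 0.5 ug/mL + SA donor / anti-rabbit acceptor beads 20 ug/mL each, 10 min; AlphaScreen read.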
HP1b chromo inh – HP1-beta chromodomain-methylated histone interaction inhibition; P83916; AlphaScreen HP1-beta / biotin-H3K9me3 peptide binding; Potency, µM (titrated, usually from 114 µM), without a hit: top-dose activity change, negative = inhibition, hits mostly inhibitors; hit rate 0.56% among 390,000; also: nearly all actives have a fitted effect of over 70% in size
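AlphaScreen: HP1-beta (50 nM) preformed 30 min with biotin-H3(1-18)K9me3 peptide (50 nM) in PBS pH 7.4, 0.01% Tween-20. Compound added for 30 min at RT, then streptavidin donor/nickel chelate acceptor beads (10 ug/mL) for 30 min.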
BAZ2B inh – blocks human BAZ2B | Q9UIF8 | AlphaScreen BAZ2B-H3K14Ac peptide displacement | Potency, µM (highest dose often 114 µM), without a hit: at the highest dose activity change, negative = inhibition, hits mostly inhibitors | hit rate 4.4% among 360,000 | AID 504333; also: % is scaled to controls: 0 for no effect and ±100 for the full control effect; nearly all actives have a fitted effect of over 60% in size
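BAZ2B (50 nM) with biotin-H3(5-23)K14Ac peptide (50 nM) in PBS pH 7.4, 0.01% Tween-20, preformed 30 min, then compound 30 min at room temperature; top concentration 110uM. AlphaScreen streptavidin donor/nickel chelate acceptor beads (10 ug/mL final), 20 min dark, signal read.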
L3MBTL1 inh – inhibitors of human L3MBTL1; AlphaScreen L3MBTL1–H3K9me1 peptide binding; hit rate 0.66% among 230,000; Potency, µM (highest dose often 57.1 µM), for inactives: at the highest dose activity, negative = inhibition, most hits filed as inhibitors; also: % is scaled to controls: 0 for no effect and ±100 for the full control effect; nearly all actives have a fitted effect of over 60% in size
Target sequence (Q9Y468 whole entry, looked up): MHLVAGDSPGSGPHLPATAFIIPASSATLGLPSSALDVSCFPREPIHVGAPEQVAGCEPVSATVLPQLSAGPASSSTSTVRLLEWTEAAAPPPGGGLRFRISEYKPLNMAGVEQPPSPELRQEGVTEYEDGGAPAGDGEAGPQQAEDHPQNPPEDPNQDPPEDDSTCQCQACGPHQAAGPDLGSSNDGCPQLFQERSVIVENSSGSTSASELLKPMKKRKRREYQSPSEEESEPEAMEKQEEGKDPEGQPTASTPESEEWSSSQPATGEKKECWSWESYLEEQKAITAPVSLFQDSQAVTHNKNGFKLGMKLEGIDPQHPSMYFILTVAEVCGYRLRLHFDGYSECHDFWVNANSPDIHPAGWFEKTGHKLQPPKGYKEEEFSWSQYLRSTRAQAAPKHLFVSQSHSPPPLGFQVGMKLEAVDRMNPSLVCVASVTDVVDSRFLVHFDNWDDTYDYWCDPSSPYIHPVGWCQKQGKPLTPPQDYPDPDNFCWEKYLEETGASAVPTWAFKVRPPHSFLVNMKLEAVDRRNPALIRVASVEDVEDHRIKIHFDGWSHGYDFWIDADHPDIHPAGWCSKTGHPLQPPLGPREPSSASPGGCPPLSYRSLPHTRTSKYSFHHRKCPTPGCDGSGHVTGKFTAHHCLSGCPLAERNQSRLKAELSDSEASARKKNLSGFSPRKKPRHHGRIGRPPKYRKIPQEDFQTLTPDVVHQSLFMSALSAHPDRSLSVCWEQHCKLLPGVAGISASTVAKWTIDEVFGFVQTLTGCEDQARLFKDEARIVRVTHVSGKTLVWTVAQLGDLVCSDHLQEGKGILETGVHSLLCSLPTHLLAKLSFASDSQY
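Displacement of a biotinylated histone H3(1-15) peptide monomethylated at Lys9 (75 nM) from L3MBTL1 (50 nM) was measured by AlphaScreen after a 30 min room-temperature compound incubation; cefsulodin titration served as intraplate control.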
* hit, by the source's call; ? = inconclusive; / = no result shown; ! = not confirmed by another sample; [ ] = dose if it differs, or a comment. Calls follow the shape of the dose curve; as a rule, active = well fitted curve in the direction sought with a large enough effect; inconclusive = small, poorly fitted or top-dose-only effect, or another doubt; inactive = no such curve, though single readings can be large; an effect the other way counts as inactive or inconclusive. Potency is read from the fitted curve at half-maximal effect.

SMILES | Sfp PPTase inh | JMJD2A Tudor inh | G9a inh | HP1b chromo inh | BAZ2B inh | L3MBTL1 inh
CC1CCN(c2ccc(/C=N/n3nnnc3N)cc2[N+](=O)[O-])CC1 | 11% | -8% | 0% | 11% | ? | -8%
O=c1oc2ccc(Br)cc2cc1-c1nc2c(s1)CCc1ccccc1-2 | / | 18%[57.1 µM] | / | 29%[57 µM] | / | /
COc1cc(CCc2ccccc2)c(C(=O)O)c(O)c1C/C=C(/C)CCC=C(C)C | / | 79µM* | / | 17% | / | -11%
COC(=O)CSc1ncnc2c1sc1nc(-c3ccco3)c3c(c12)CC(C)(C)OC3 | 11µM* | / | ? | / | 50µM* | ?
CCOC(=O)c1ccc([N+](=O)[O-])cc1NC(C)=O | 9% | -7% | -4% | 34% | -5% | -3%
CCCOC(=O)N[C@@H]1C(=O)N2C(C(=O)OCCC)=C(C)CS[C@H]12 | ? | 5% | / | 27% | 12% | 5%
COc1ccc(OC)c(/C=N/NC(=O)CCc2n[nH]c(=O)[nH]c2=O)c1 | 4% | -15% | -23% | 31% | 1% | /
NS(=O)(=O)c1ccc(NC(=S)NCc2cccc(Cl)c2)cc1 | 11% | -16% | 45µM* | 26% | 11% | 4%
COc1cccc(/C=N/N2C(=O)CSC2=S)c1O | ? | 10µM* | 8.9µM* | ? | 3.2µM* | 25µM*
Cc1cccc(C(=O)n2cnnc2N)c1 | 7% | -4% | 22µM* | 33% | -27% | 3%
O=C(O)c1cc(-c2cc3ccccc3o2)nn1-c1ccccc1 | 14% | -9% | 45µM* | 28% | / | -16%
Cc1cc(SCNC(=O)c2ccccc2)nc(C(C)C)n1 | ? | 9% | 32µM* | 30% | -7% | /
CCOC(=O)c1cc(-c2c(Cl)cccc2Cl)no1 | -3% | 58% | 216% | 96% | 24% | 3%
COc1cc2c(cc1OC)CN(CC(=O)Nc1cccc([N+](=O)[O-])c1)CC2 | 14% | -27% | ? | 1% | -27% | /
Cc1ccc(C(=O)OCC(=O)Nc2sc3c(c2C#N)CCCC3)cc1NC(=O)c1ccco1 | ? | -28% | 22µM* | -2% | -30% | /
Cc1ccc(OCCSc2nc3ccccc3n2CC(=O)O)cc1 | 12% | -32% | / | 8% | 6% | -28%
O=C(CCCNC(=O)c1ccc(Cl)cc1)Nc1ccc(Br)cc1 | 11% | -5% | 12% | 23% | -14% | /
COc1ccccc1N1CCN(c2ncnc3c2cnn3-c2ccc(C)cc2)CC1 | / | -4% | 9%[59 µM] | 21% | 0% | /
O=C(NC1CCSc2ccccc21)c1cc(S(=O)(=O)N2CCOCC2)ccc1F (stereo not given) | 21% | -14% | -7% | 24% | -22% | /
NC(=O)COc1cccc2cccnc12 | 6% | 5% | 45µM* | 22% | 0% | /
COCCNC(=O)c1nc2c(nnn2Cc2cc(C)ccc2C)c(=O)[nH]1 | ? | ? | 11µM* | 10% | -18% | 13%
O=C(N/C(=C\c1ccco1)C(=O)N1CCCCC1)c1ccc([N+](=O)[O-])cc1 | / | -9% | / | 34% | / | -3%
Cc1csc(=Nc2ccccc2)n1CCCN1CCCC1=O | -13% | -33% | ? | -3% | ? | -6%[11.4 µM]
COc1ccc(S(=O)(=O)N2CCN(C3CCCC(C)C3)CC2)cc1 (stereo not given) | -26% | 1.3µM* | 7.1µM* | 45µM* | 18µM* | /
O=C(NC1CCCCC1)c1cc(C2CC2)nn1-c1ccccc1 | / | 4% | 5%[2.33 µM] | 48% | -4% | -5%
SMILES | Sfp PPTase inh | JMJD2A Tudor inh | G9a inh | HP1b chromo inh | BAZ2B inh | L3MBTL1 inh
CCn1c(=O)c2sccc2n2c(CCC(=O)Nc3ccc(F)cc3)nnc12 | / | -15% | 3%[59 µM] | 15% | 0% | /
COc1ccc(CN2COc3ccc4c(-c5ccccc5)cc(=O)oc4c3C2)cc1OC | / | -17% | 9%[59 µM] | 22% | 0% | /
Cc1ccc(OCC(=O)Nc2ccc(S(=O)(=O)Nc3ncccn3)cc2)c(C(C)(C)C)c1 | / | -10% | 14µM* | 33% | -4% | /
OC(COc1ccc(C2C=CCC2)cc1)CN1CCCCC1 (stereo not given) | 18% | -29% | 40µM* | -19% | -4% | -4%
O=[N+]([O-])c1ccc(/C=N/NC(=S)Nc2ccc(Cl)cc2Cl)s1 | 56µM* | ? | ? | -9% | ? | /
Cc1nc2cc(Cl)ccc2n1-c1ccccc1 | 2% | -12% | 4%[59 µM] | 19% | ? | /
CSCC[C@@H]1NC(=O)C/C=C\[C@@H](C)COC(=O)[C@@H](C)COC1=O | 18% | / | / | / | / | /
COC(=O)c1ccc(C(/C=C/[C@@H](C)C(=O)N(C)C)NC(=O)OCc2ccccc2)cc1 (stereo not given in full) | 4% | / | / | / | / | /
O=c1[nH][nH]c(=O)c2c(NS(=O)(=O)c3ccccc3)cccc12 | 9% | 45µM* | -6%[59 µM] | -18% | -2% | 4%
COc1ccc(-c2csc(NC(=O)CCCc3nc4ccccc4c(=O)[nH]3)n2)cc1OC | / | -20% | 40µM* | -3% | -3% | -6%
C=C[C@H]1CCC=C2C(=O)CCC[C@@H]21 | -5% | / | / | / | / | /
Cc1c(C)n2c(SCC(=O)N3CCOCC3)nnc2[nH]c1=O | / | 32µM* | -30%[0.501 µM] | 27% | -6% | 1%
COc1ccc2nc(N3CCCC3)[nH]c2c1 | 2% | -19% | 5.6µM* | 26% | 3% | 4%
COc1ccc(C2CC(=O)c3sc(NC(C)=O)nc3C2)cc1 (stereo not given) | -18% | -21% | 40µM* | -10% | -5% | -1%
CN1CCN(CC(=O)N2c3ccccc3C(=O)Nc3cccnc32)CC1 | 4% | / | 30µM*! | / | 11% | 12%

Screens as filed in PubChem.
